Measured values reported in publication PMC9911399, “Two distinct binding modes provide the RNA-binding protein RbFox with extraordinary sequence specificity”.
Positions count from the first letter of the chain named. In all, about 16,000 sequences were measured (“ka relative to ugcaugu”: median about 0.0091, highest 2% from about 0.032 on). Shown is part of a subset that was picked to be rich in the highest values.

T1: RBFOX1 RRM (Homo sapiens, UniProt Q9NWB1 109-208)
T1 sequence: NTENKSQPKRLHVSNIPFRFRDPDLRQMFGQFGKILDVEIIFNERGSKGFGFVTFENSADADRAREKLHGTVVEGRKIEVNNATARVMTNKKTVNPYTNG

B1: UGCAUUC (DNA:RNA)
RNA: GGGAGACCGGAAUUCAGAUUGUCCUGCAUUCUUAAAUCCCGUCGUAGCCACCA
DNA 1: CAATCTGAATTCCGGTCTCCC
DNA 2: TGGTGGCTACGACGGGATT
B2: CGGUGCA (DNA:RNA)
RNA: B1 RNA with U25C, C27G, A28U, U29G, U30C, C31A
DNA 1: CAATCTGAATTCCGGTCTCCC
DNA 2: TGGTGGCTACGACGGGATT
B3: CCGUGCA (DNA:RNA)
RNA: GGGAGACCGGAAUUCAGAUUGUCCCCGUGCAUUAAAUCCCGUCGUAGCCACCA
DNA 1: CAATCTGAATTCCGGTCTCCC
DNA 2: TGGTGGCTACGACGGGATT
B4: CUGUGUG (DNA:RNA)
RNA: B3 RNA with C26U, C30U, A31G
DNA 1: CAATCTGAATTCCGGTCTCCC
DNA 2: TGGTGGCTACGACGGGATT
B5: ACUCAGC (DNA:RNA)
RNA: B3 RNA with C25A, G27U, U28C, G29A, C30G, A31C
DNA 1: CAATCTGAATTCCGGTCTCCC
DNA 2: TGGTGGCTACGACGGGATT
B6: GUAGGCC (DNA:RNA)
RNA: B3 RNA with C25G, C26U, G27A, U28G, A31C
DNA 1: CAATCTGAATTCCGGTCTCCC
DNA 2: TGGTGGCTACGACGGGATT
B7: UAAAGUG (DNA:RNA)
RNA: B1 RNA with G26A, C27A, U29G, C31G
DNA 1: CAATCTGAATTCCGGTCTCCC
DNA 2: TGGTGGCTACGACGGGATT
B8: CACUAAU (DNA:RNA)
RNA: B3 RNA with C26A, G27C, G29A, C30A, A31U
DNA 1: CAATCTGAATTCCGGTCTCCC
DNA 2: TGGTGGCTACGACGGGATT
B9: UACCGCC (DNA:RNA)
RNA: B1 RNA with G26A, A28C, U29G, U30C
DNA 1: CAATCTGAATTCCGGTCTCCC
DNA 2: TGGTGGCTACGACGGGATT
B10: AAUUCUA (DNA:RNA)
RNA: B3 RNA with C25A, C26A, G27U, G29C, C30U
DNA 1: CAATCTGAATTCCGGTCTCCC
DNA 2: TGGTGGCTACGACGGGATT
B11: UGCAUCG (DNA:RNA)
RNA: B1 RNA with U30C, C31G
DNA 1: CAATCTGAATTCCGGTCTCCC
DNA 2: TGGTGGCTACGACGGGATT
B12: UGCAUCA (DNA:RNA)
RNA: B1 RNA with U30C, C31A
DNA 1: CAATCTGAATTCCGGTCTCCC
DNA 2: TGGTGGCTACGACGGGATT
B13: UGCAUCC (DNA:RNA)
RNA: B1 RNA with U30C
DNA 1: CAATCTGAATTCCGGTCTCCC
DNA 2: TGGTGGCTACGACGGGATT
B14: AGGGCCC (DNA:RNA)
RNA: B3 RNA with C25A, C26G, U28G, G29C, A31C
DNA 1: CAATCTGAATTCCGGTCTCCC
DNA 2: TGGTGGCTACGACGGGATT
B15: GUGAUCC (DNA:RNA)
RNA: B1 RNA with U25G, G26U, C27G, U30C
DNA 1: CAATCTGAATTCCGGTCTCCC
DNA 2: TGGTGGCTACGACGGGATT
B16: AGGGUCU (DNA:RNA)
RNA: B3 RNA with C25A, C26G, U28G, G29U, A31U
DNA 1: CAATCTGAATTCCGGTCTCCC
DNA 2: TGGTGGCTACGACGGGATT
B17: CCGCUUG (DNA:RNA)
RNA: B3 RNA with U28C, G29U, C30U, A31G
DNA 1: CAATCTGAATTCCGGTCTCCC
DNA 2: TGGTGGCTACGACGGGATT
B18: GCUUGCA (DNA:RNA)
RNA: B3 RNA with C25G, G27U
DNA 1: CAATCTGAATTCCGGTCTCCC
DNA 2: TGGTGGCTACGACGGGATT
B19: CGUUGCA (DNA:RNA)
RNA: B3 RNA with C26G, G27U
DNA 1: CAATCTGAATTCCGGTCTCCC
DNA 2: TGGTGGCTACGACGGGATT
B20: GCUUGCG (DNA:RNA)
RNA: B3 RNA with C25G, G27U, A31G
DNA 1: CAATCTGAATTCCGGTCTCCC
DNA 2: TGGTGGCTACGACGGGATT
B21: GCUUGCU (DNA:RNA)
RNA: B3 RNA with C25G, G27U, A31U
DNA 1: CAATCTGAATTCCGGTCTCCC
DNA 2: TGGTGGCTACGACGGGATT
B22: GUCCGCU (DNA:RNA)
RNA: B3 RNA with C25G, C26U, G27C, U28C, A31U
DNA 1: CAATCTGAATTCCGGTCTCCC
DNA 2: TGGTGGCTACGACGGGATT
B23: GCUUUGC (DNA:RNA)
RNA: B3 RNA with C25G, G27U, G29U, C30G, A31C
DNA 1: CAATCTGAATTCCGGTCTCCC
DNA 2: TGGTGGCTACGACGGGATT
B24: GCUUAAA (DNA:RNA)
RNA: B3 RNA with C25G, G27U, G29A, C30A
DNA 1: CAATCTGAATTCCGGTCTCCC
DNA 2: TGGTGGCTACGACGGGATT
B25: CGCUUGC (DNA:RNA)
RNA: B1 RNA with U25C, A28U, U30G
DNA 1: CAATCTGAATTCCGGTCTCCC
DNA 2: TGGTGGCTACGACGGGATT
B26: UAAGGUC (DNA:RNA)
RNA: B1 RNA with G26A, C27A, A28G, U29G
DNA 1: CAATCTGAATTCCGGTCTCCC
DNA 2: TGGTGGCTACGACGGGATT
B27: UACUCGA (DNA:RNA)
RNA: B3 RNA with C25U, C26A, G27C, G29C, C30G
DNA 1: CAATCTGAATTCCGGTCTCCC
DNA 2: TGGTGGCTACGACGGGATT
B28: AUACUGG (DNA:RNA)
RNA: B1 RNA with U25A, G26U, C27A, A28C, U30G, C31G
DNA 1: CAATCTGAATTCCGGTCTCCC
DNA 2: TGGTGGCTACGACGGGATT
B29: GUUACCU (DNA:RNA)
RNA: B3 RNA with C25G, C26U, G27U, U28A, G29C, A31U
DNA 1: CAATCTGAATTCCGGTCTCCC
DNA 2: TGGTGGCTACGACGGGATT
B30: CCCUACU (DNA:RNA)
RNA: B3 RNA with G27C, G29A, A31U
DNA 1: CAATCTGAATTCCGGTCTCCC
DNA 2: TGGTGGCTACGACGGGATT
B31: CUGGUCC (DNA:RNA)
RNA: B3 RNA with C26U, U28G, G29U, A31C
DNA 1: CAATCTGAATTCCGGTCTCCC
DNA 2: TGGTGGCTACGACGGGATT
B32: UGGGUCG (DNA:RNA)
RNA: B1 RNA with C27G, A28G, U30C, C31G
DNA 1: CAATCTGAATTCCGGTCTCCC
DNA 2: TGGTGGCTACGACGGGATT
B33: UGGUCCG (DNA:RNA)
RNA: B3 RNA with C25U, C26G, G29C, A31G
DNA 1: CAATCTGAATTCCGGTCTCCC
DNA 2: TGGTGGCTACGACGGGATT
B34: UGGGACC (DNA:RNA)
RNA: B1 RNA with C27G, A28G, U29A, U30C
DNA 1: CAATCTGAATTCCGGTCTCCC
DNA 2: TGGTGGCTACGACGGGATT
B35: UGGGUCC (DNA:RNA)
RNA: B1 RNA with C27G, A28G, U30C
DNA 1: CAATCTGAATTCCGGTCTCCC
DNA 2: TGGTGGCTACGACGGGATT
B36: UGGGUCA (DNA:RNA)
RNA: B3 RNA with C25U, C26G, U28G, G29U
DNA 1: CAATCTGAATTCCGGTCTCCC
DNA 2: TGGTGGCTACGACGGGATT

Each binder was assayed against T1, RBFOX1 RRM (assay: EMSA; HiTS-Eq, 1 nM pool, 10 min; buffer printed only for the single-RNA assays: 10 mM Tris pH 7.5, 150 mM NaCl, 3.4 mM EDTA, 0.001% NP-40, 30 C). Conditions: tags: His6 N-terminal (pET28a); label: 5' 32P.
In short: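 Purified RbFox RRM (wild type or mutant) was equilibrated for 10 min in 50 µL with 1 nM of a 5′-radiolabelled pool of RNA with 7 randomized nucleotides, its flanks annealed to DNA oligonucleotides, across increasing protein concentrations. Free RNA was separated by 8% native PAGE, excised, reverse-transcribed, PCR-barcoded and sequenced on an Illumina HiSeq 2500. Relative association constants came from read-count changes of each variant against the control reaction, normalised to the cognate motif.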

| Binder | binding signal |
| --- | --- |
| B1 | 0.0105 KA relative to UGCAUGU |
| B2 | 0.0194 KA relative to UGCAUGU |
| B3 | 0.017 KA relative to UGCAUGU |
| B4 | 0.027 KA relative to UGCAUGU |
| B5 | 0.00534 KA relative to UGCAUGU |
| B6 | 0.00837 KA relative to UGCAUGU |
| B7 | 0.00935 KA relative to UGCAUGU |
| B8 | 0.00175 KA relative to UGCAUGU |
| B9 | 0.00921 KA relative to UGCAUGU |
| B10 | 0.00109 KA relative to UGCAUGU |
| B11 | 0.0295 KA relative to UGCAUGU |
| B12 | 0.0118 KA relative to UGCAUGU |
| B13 | 0.0337 KA relative to UGCAUGU |
| B14 | 0.0184 KA relative to UGCAUGU |
| B15 | 0.0187 KA relative to UGCAUGU |
| B16 | 0.0254 KA relative to UGCAUGU |
| B17 | 0.0253 KA relative to UGCAUGU |
| B18 | 0.0329 KA relative to UGCAUGU |

| Binder | binding signal |
| --- | --- |
| B19 | 0.0228 KA relative to UGCAUGU |
| B20 | 0.0193 KA relative to UGCAUGU |
| B21 | 0.0354 KA relative to UGCAUGU |
| B22 | 0.0113 KA relative to UGCAUGU |
| B23 | 0.0232 KA relative to UGCAUGU |
| B24 | 0.00504 KA relative to UGCAUGU |
| B25 | 0.032 KA relative to UGCAUGU |
| B26 | 0.0168 KA relative to UGCAUGU |
| B27 | 0.0112 KA relative to UGCAUGU |
| B28 | 0.00795 KA relative to UGCAUGU |
| B29 | 0.00787 KA relative to UGCAUGU |
| B30 | 0.00609 KA relative to UGCAUGU |
| B31 | 0.0227 KA relative to UGCAUGU |
| B32 | 0.0407 KA relative to UGCAUGU |
| B33 | 0.017 KA relative to UGCAUGU |
| B34 | 0.0142 KA relative to UGCAUGU |
| B35 | 0.0332 KA relative to UGCAUGU |
| B36 | 0.0232 KA relative to UGCAUGU |
